# Activity calls are given as the source filed them.
# Test: E. coli DRC41 culture turbidity changes, primary screen, E. coli filamentation inducer project, strain DRC41, OD650, 48 h (AID 1152);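 note: E. coli MC1000 strain DRC41 lacking acrAB efflux pump and sulA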
# Settings: E. coli DRC41 (acrAB sulA), higher = more signal, called active from +8 up or from −8 down
row,Structure (SMILES),z-score
1,O=C(NCCN1CCOCC1)[C@@H]1c2ccccc2C(=O)N(Cc2ccccc2Cl)[C@H]1c1ccc(CO)cc1,0.446 (inactive)
2,COC(=O)[C@@]1(Cc2ccc(F)cc2)[C@H]2c3cc(C(=O)N4CCCC4)n(Cc4ccc(C)c(F)c4F)c3C[C@H]2CN1C(=O)c1ccccc1,-1.31 (inactive)
3,CCCCC(CC)C(O)C1C=CC2C(=O)N(c3ccccc3)C(=O)C2N1Nc1ccccc1F (centres undefined),0.351 (inactive)
4,[N-]=[N+]=Nc1ccccc1C[C@]1(C(=O)O)COC(c2ccc(OCCCO)cc2)=N1,-0.541 (inactive)
5,CC(=O)NCCCC[C@@H]1NC(=O)[C@@H]2C[C@H](C(=O)NCCCCCN)[C@H](c3cccc(OCCO)c3)N2C1=O,2.26 (inactive)
6,COc1ccc(C#Cc2ccc3c(c2)[C@]2(C(=O)N3)[C@H](c3ccc(OCCO)cc3)N3[C@H](c4ccccc4)[C@H](c4ccccc4)OC(=O)[C@H]3[C@@H]2C(=O)NC[C@H](O)c2ccccc2)cc1,1.01 (inactive)
7,CC(C)NC(=O)[C@@]1(C)c2ccccc2C(=O)N(Cc2ccc(OC(F)(F)F)cc2)[C@H]1c1ccc(CO)cc1,-0.362 (inactive)
8,CCCC[C@@H](O)C1=C(COC)C[C@H]2C(=O)N(Cc3ccccc3)C(=O)[C@H]2[C@H]1CO,0.878 (inactive)

# Test: small-molecule binders of probe aLefty1, primary screen, biochemical, small-molecule microarray, 635/667 nm fluorescence (AID 1153);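 note: score merges spot fluorescence with signal-to-noise ratio from the scanned slide images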
# Settings: higher = more signal
row,Structure (SMILES),composite z-score
1,CCOC(=O)C[C@H]1[C@H](OC(=O)Cc2ccc3c(c2)OCO3)[C@@H](NC(=O)c2ccc3ccccc3n2)c2cc(OCCCO)ccc2N1C(=O)c1ccccc1,0.101
2,COc1ccc([Si](C)(C)[C@@H]2[C@@H](CC(=O)N(CCO)Cc3ccccc3)O[C@]3(C(=O)N(Cc4cccc(N5CCCCC5=O)c4)c4ccccc43)[C@H]2C)cc1,0.527
3,C=C[C@@H](OC)[C@H](OC(=O)Nc1ccc(OC)cc1)c1ccc(O)c(F)c1,0.0774
4,CCCCCC1=C2CNC(C)(C(=O)OC)C=C2C(C)C1=O (centres undefined),-0.0236
5,O=C1NC(=O)C2C1C=CC(C(O)c1ccco1)N2Nc1ccc(Cl)cc1Cl (centres undefined),-0.0984
6,CCC#CCN(Cc1ccccc1Br)[C@H](/C=C/C1CC1)[C@@H](O)Cc1ccccc1,-0.13
7,COc1ccc([Si](C)(C)[C@@H]2[C@@H](CC(=O)N3Cc4ccccc4C[C@H]3CO)O[C@]3(C(=O)N(Cc4ccc(N5C(=O)c6cccc7cccc5c67)cc4)c4ccccc43)[C@H]2C)cc1,0.0391
8,[N-]=[N+]=Nc1ccccc1C[C@@]1(C(=O)NCCN2CCOCC2)N=C(c2ccc(OCCCO)cc2)O[C@@H]1c1ccccc1N=[N+]=[N-],0.632
9,CC1=C2[C@@H](CCc3ccccc3)OB(O)C[C@@H]2[C@@H]2C(=O)N(Cc3ccccc3)C(=O)[C@@H]2C1,-0.301
10,CC1CC/C=C\[C@H]2OC34C=CCN(Cc5ccccc5)C(=O)[C@H]3N(C(CO)C(C)C)C(=O)[C@@H]4C2C(=O)O1 (some centres undefined),-0.149
11,COc1cccc(C)c1NC(=O)O[C@H]1[C@H](OC(=O)Nc2ccc3c(c2)OCO3)[C@@H](OC(=O)Nc2ccc3c(c2)OCO3)[C@@H](OC)O[C@@H]1CO,-0.165
12,Cc1ccccc1C(O)C1C=CC2C(=O)NC(=O)C2N1Nc1ccccn1 (centres undefined),-0.229
13,CCCCC(=C=CC[C@H](O)c1ccc(OCCO)cc1)CCO,-0.0967
14,CC(c1ccccc1)C(O)C1C=CC2C(=O)N(C)C(=O)C2N1Nc1ccccc1 (centres undefined),0.146
15,C=CCC(OC(C)=O)[C@@H]1[C@@H](N(Cc2ccc(-c3cccc(C(F)(F)F)c3)o2)C(=O)Cc2ccc(OC)cc2)c2cc(OCCCO)ccc2N1C(=O)c1ccc(-c2ccccc2)cc1 (some centres undefined),0.235
16,Cc1ccc(S[C@]2(C(=O)NC(C)C)CC(=O)N(Cc3cc(C(F)(F)F)cc(C(F)(F)F)c3)[C@@H]2c2ccc(CO)cc2)cc1,-0.0252
17,CCOC(=O)C[C@H]1[C@H](OC(=O)c2cc3ccccc3oc2=O)[C@@H](NC(=O)CC(C)C)c2cc(OCCCO)ccc2N1C(=O)c1ccc2ccccc2n1,-0.0061
18,COc1ccc(CCNC(=O)[C@@]2(c3ccc([N+](=O)[O-])cc3)CC(=O)N(C3CCCCC3)[C@@H]2c2ccc(CO)cc2)cc1,0.213
19,C[C@@H]1NC(=O)[C@@H](Cc2ccccc2)NC(=O)[C@@]23C(=O)N[C@@H](Cc4ccccc4)C2[C@H](C)[C@@]2(C)O[C@H]2C3/C=C/C/C=C\CNC1=O (some centres undefined),-0.0046
20,CCC1=C2CN(Cc3ccccc3)[C@@H](C(=O)Cc3ccccc3)C2C=CCC1 (some centres undefined),-0.0984
21,N#Cc1ccc(NN2C(C(O)c3ccc(Br)cc3)C=CC3C(=O)N(c4ccccc4)C(=O)C32)cc1 (centres undefined),0.57

# Source: PubChem BioAssay
